Shown is part of a subset that was picked to be rich in hits.
BLM inh-1 = Bloom syndrome helicase (human) inhibition; recombinant BLM DNA unwinding, fluorescence dequenching; Potency, µM (series often up to 56.1 µM), without a hit: top-dose activity change, negative = inhibition, actives largely listed as inhibitors; hit rate 0.2% among 350,000; AID 2528;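 further: plate controls were vehicle for no effect and no enzyme for full effect; nearly all actives have a fitted effect of over 35% in size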
PKM2 activator = activators of human pyruvate kinase M2; P14618; Potency, µM (highest dose often 57.5 µM), inactives show at the top dose activation, hits mostly activators; hit rate 0.34% among 260,000; purified PKM2, Kinase-Glo ATP luminescence, activation; response scale: 0% is enzyme alone, no compound; further: nearly all actives have a fitted effect of over 55% in size
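hPK-M2, >95% pure; 0.1 mM ADP / 0.5 mM PEP final; imidazole pH7.2 buffer w/ 7 mM MgCl2, 50 mM KCl; 1 h RT; Kinase-Glo lum. Intermediate enzyme activity for dual inhibitor/activator qHTS.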
JMJD2E inh = JMJD2E (human) inhibition; AID 2147; JMJD2E catalytic domain, FDH-coupled NADH fluorescence (FDH is formaldehyde dehydrogenase); B2RXH2; Potency, µM (highest dose often 57.1 µM), inactives show at the highest dose activity change, negative = inhibition, hits mostly inhibitors; hit rate 1.6% among 230,000; active means well fitted inhibition curve with a large enough effect, not every such curve was filed as active; inconclusive means small, poorly fitted or top-dose-only effect, or another doubt; inactive means no such curve, though single readings can be large or run the other way;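 further: 0% = wells with enzyme and -100% = buffer wells without enzyme; nearly all actives have a fitted effect of over 50% in size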
APE1 inh-1 = APE1 (human) endonuclease inhibition. P27695. recombinant APE1, TAMRA/BHQ-2 abasic DNA cleavage fluorescence. Potency, µM (highest dose often 65.8 µM), for inactives: at the highest dose activity change, negative = inhibition, usual class: inhibitors. hit rate 0.35% among 350,000;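 further: plate controls were vehicle for no effect and reference inhibitor for full effect; nearly all actives have a fitted effect of over 55% in size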
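APE1 at 0.75 nM preincubated 15 min at room temperature with compound. Reaction then started with 50 nM double-stranded THF-abasic substrate labelled with TAMRA/BHQ-2, and 525/598 nm fluorescence read kinetically. Activity taken as third-minus-first read difference, normalized to DMSO and NSC13755 controls.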
RECQ1 inh = blocks DNA unwinding by human RECQ1; Potency, µM (titrated, usually from 57.3 µM), for the others: at the highest dose activity, negative = inhibition, actives largely listed as inhibitors; RECQ1 DNA unwinding, red fluorescence kinetic read; P46063; AID 2549; hit rate 0.54% among 240,000;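 further: plate controls were vehicle for no effect and no enzyme for full effect; nearly all actives have a fitted effect of over 30% in size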
Target sequence (P46063 whole entry, looked up): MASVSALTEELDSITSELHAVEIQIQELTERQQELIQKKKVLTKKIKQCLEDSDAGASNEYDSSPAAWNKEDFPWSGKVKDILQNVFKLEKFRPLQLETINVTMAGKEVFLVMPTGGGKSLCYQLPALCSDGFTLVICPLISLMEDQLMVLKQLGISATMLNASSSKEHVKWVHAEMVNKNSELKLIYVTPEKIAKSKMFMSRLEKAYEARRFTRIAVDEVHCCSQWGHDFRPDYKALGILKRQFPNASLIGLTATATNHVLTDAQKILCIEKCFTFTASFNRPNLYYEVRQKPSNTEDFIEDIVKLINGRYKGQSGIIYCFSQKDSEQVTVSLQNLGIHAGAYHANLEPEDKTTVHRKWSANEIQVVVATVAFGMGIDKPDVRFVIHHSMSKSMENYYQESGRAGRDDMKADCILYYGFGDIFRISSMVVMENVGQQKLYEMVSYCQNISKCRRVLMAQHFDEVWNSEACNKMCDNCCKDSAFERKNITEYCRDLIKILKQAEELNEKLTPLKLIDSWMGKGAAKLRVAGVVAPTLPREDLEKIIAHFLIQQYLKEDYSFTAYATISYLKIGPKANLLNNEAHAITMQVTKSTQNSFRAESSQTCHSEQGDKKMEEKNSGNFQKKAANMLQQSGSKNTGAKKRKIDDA
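50 nM RECQ1T1 preincubated 15 min with compound in Tris pH 8.0 buffer with MgCl2, DTT, Tween-20 and 2.5 ug/ml poly(dI-dC); started with 200 nM TAMRA/BHQ-2 forked duplex and 2 mM ATP. Unwinding read as fluorescence (525/598 nm), two reads 2 h apart.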
DNA dye displace = counter-screen for APE1 inhibitors: DNA dye displacement; Potency, µM (top dose mostly 28.5 µM), inactives show at the highest dose activity change, negative = inhibition, usual class: inhibitors; shares compounds with APE1 inh-1; hit rate 7% among 480; DNA fluorescent dye displacement counterscreen, fluorescence; AID 2564;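 further: loss of thiazole orange fluorescence as the dye is displaced from duplex DNA; 0% = ThO with dsDNA and no compound and -100% = ThO without dsDNA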
EndoIV counter = counter-screen for APE1 inhibitors: inhibitors of E. coli endonuclease IV. shares compounds with APE1 inh-1. E. coli Endo IV, fluorogenic AP-site DNA cleavage. Potency, µM (series often up to 27.1 µM), for inactives: top-dose activity change, negative = inhibition, usual class: inhibitors. hit rate 4% among 560;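 further: plate controls were uninhibited enzyme wells for no effect and no enzyme buffer wells for full effect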
APE1 inh-2 = confirmation of inhibitors of human APE1 endonuclease | purified APE1, fluorogenic abasic-site DNA cleavage | Potency, µM (doses to about 57.1 µM), without a hit: at the highest dose activity change, negative = inhibition, hits mostly inhibitors | AID 2572 | hit rate 44% among 750 | shares compounds with APE1 inh-1; further: nearly all actives have a fitted effect of over 30% in size
APE1 FP = displaces DNA from human APE1 in FP assay; shares compounds with APE1 inh-1; APE1 binding to TAMRA-labelled double-stranded DNA, fluorescence polarization displacement; Potency, µM (titrated, usually from 28.5 µM), without a hit: top-dose activity, negative = inhibition, hits mostly inhibitors; hit rate 7% among 480
BLM inh-2 = confirmation of inhibitors of human Bloom syndrome helicase BLM. shares compounds with BLM inh-1. BLM DNA unwinding, fluorescence quenching, biochemical. Potency, µM, for the others: max response, negative = inhibition, hits mostly inhibitors. hit rate 40% among 220;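 further: strand separation dequenches TAMRA so unwinding raises red fluorescence; series mostly up to about 69 µM; nearly all actives have a fitted effect of over 45% in size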
* marks the source's active call; other numbers are inactive results; i = inactive; ? = inconclusive; . = no result shown; [ ] = dose if it differs, or a comment. Unless noted, the call rests on the fitted dose curve; in most records, active means well fitted curve in the direction sought with a large enough effect; inconclusive means small, poorly fitted or top-dose-only effect, or another doubt; inactive means no such curve, though single readings can be large; an effect the other way counts as inactive or inconclusive. Unless noted, on the % scale 0 is the no-effect control and ±100 the full control effect; potency means the concentration at half of the fitted maximal effect.

SMILES | BLM inh-1 | PKM2 activator | JMJD2E inh | APE1 inh-1 | RECQ1 inh | DNA dye displace | EndoIV counter | APE1 inh-2 | APE1 FP | others
O=C(c1ccc2nc(-c3ccco3)c(-c3ccco3)nc2c1)N1CCN(c2ncccn2)CC1 | ? | 16% | ? | ? | -20% | ? | -1% | ? | -13%
O=C(O)C1=C(CSc2nnnn2CS(=O)(=O)O)CS[C@@H]2[C@H](NC(=O)[C@H](O)c3ccccc3)C(=O)N12 | -10% | . | . | . | . | . | . | . | .
CC(C)(O)CCCC(C)(O)c1ccc(C(=O)O)cc1O (stereo not drawn) | 0% | 0% | -21% | ? | i | -1% | 10% | 11µM* | -2%
Cc1ccc(C)c(NC(=O)CCCN2C(=O)C(c3ccccc3)Oc3cccnc32)c1 (stereo not drawn) | -3% | . | . | . | . | . | . | . | .
O=C(CSc1ncnc2sc3c(c12)CCCCC3)NCc1ccco1 | -8% | 15% | ? | -1% | -11% | . | . | . | .
Cc1cc(C)nc(N2C(=O)CC(Cc3ccc(Cl)cc3)C2=O)n1 (stereo not drawn) | -2% | -4% | 10% | -3% | i | . | . | . | .
CNc1ccccc1C(=O)OCC(C)=O | 2%[12.4 µM] | -3% | ? | ? | 11%[11.5 µM] | . | . | . | .
CCN(CC)CCOCCOC(=O)C(CC)(CC)c1ccccc1 (tested in a mixture with another compound) | -13% | . | . | . | . | . | . | . | .
COc1ccc(/C=C/C(=O)NC(=S)Nc2ccc(C(=O)O)cc2)cc1 | -18% | -5% | ? | -12% | 1% | . | . | -13% | .
Cc1nc2ccc3nc(NC(=O)c4ccc5c(c4)OCCO5)sc3c2s1 | -9% | -3% | ? | -3% | -3% | . | . | ? | . | BLM inh-2=?
COCc1cc(O)c(O)c(O)c1-c1c(COC)cc(O)c(O)c1O | -2% | . | . | 0.18µM* | 1µM* | 7%[57.1 µM] | 144%[57.1 µM] | 0.32µM* | 6%[57.1 µM]
Oc1ccc(CNc2cccc(F)c2F)c2cccnc12 | . | . | . | 35% | . | . | . | . | .
CCc1ccc(NC(=O)CSc2nc(NS(=O)(=O)c3ccccc3)cc(=O)[nH]2)cc1 | 16µM* | 3% | ? | 7.9µM* | 13µM* | 3% | 16% | -10%[24.4 µM] | 0% | BLM inh-2=3%
COc1ccc(/C=N/Nc2ncnc3c2[nH]c2ccccc23)c(OC)c1OC | -11% | -5% | ? | -1% | -27% | . | . | . | .
COc1ccc(/C=N/NC(=O)COc2cccc3cccnc23)cc1OC | 30% | ? | 2% | -2% | -8% | . | . | ? | .
Clc1ccccc1-c1nc(NCc2cccs2)c2ccccc2n1 | -25% | . | . | 7.9µM* | -26% | ? | -87%[57.1 µM] | 16µM* | 38%[57.1 µM]
Cc1c(C(=O)OCC2CCCO2)[nH]c2c1C(=O)CC(c1ccco1)C2 (stereo not drawn) | 14µM* | 20µM* | ? | 7.1µM* | 25µM* | -4% | ? | 4.5µM* | ? | BLM inh-2=18µM*
O=C(CSc1nc(-c2ccccc2)nc2ccc(F)cc12)Nc1cccc(C(=O)O)c1 | -10% | 12% | -6% | 2% | -4% | . | . | -31% | .
CCCSc1nnc2c(n1)OC(c1sccc1C)Nc1ccccc1-2 (stereo not drawn) | -5% | . | . | . | . | . | . | . | .
O=C(Cn1c(=O)n(Cc2ccco2)c(=O)c2c3c(sc21)CCCCC3)Nc1ccccc1 | 20µM* | 14% | ? | 11µM* | 13µM* | ? | -5% | ? | -1% | BLM inh-2=?
COc1cccc(N2CCN(CC(=O)NC(=O)NCc3ccco3)CC2)c1 | 11µM* | 20% | -10% | ? | ? | -8% | 0% | ? | -2% | BLM inh-2=1%
OCc1cc2c(cn1)[nH]c1ccccc12 | . | . | . | -2% | 19% | . | . | . | .
O=C(CN1C(=O)COc2ccc(S(=O)(=O)NC3CCCC3)cc21)Nc1ccc(Cl)cc1 | -9% | . | . | . | . | . | . | . | .
C/C(CCC(C)C)=N\Nc1ccc(S(N)(=O)=O)cc1[N+](=O)[O-] | -5% | 0% | 11% | -5% | -3% | . | . | . | .
CCS(=O)(=O)CCSc1nc(C)cc(C)c1C#N | 1% | 8% | -9% | 3% | -19% | . | . | . | .
SMILES | BLM inh-1 | PKM2 activator | JMJD2E inh | APE1 inh-1 | RECQ1 inh | DNA dye displace | EndoIV counter | APE1 inh-2 | APE1 FP | others
c1ccc(-c2ccc(-c3csnn3)cc2)cc1 | -3% | -4% | -2% | -5% | 0% | . | . | . | .
Cc1c(N)cc(N)cc1C(=O)O | -5% | 0% | ? | 20µM* | -1% | 1% | 4% | -7%[24.4 µM] | -5%
COc1ccc(COC(=O)C2=C(C)NC(=O)NC2c2ccc(O)c(OC)c2)cc1 (stereo not drawn) | -3% | 2% | -2% | -3% | -7% | . | . | . | .
COC(=O)c1cc(=O)c(O)c2c(O)c(O)ccc2c1 | ? | . | 8.9µM* | 1.3µM* | 8.9µM* | . | -17%[57.1 µM] | 7.1µM* | . | BLM inh-2=?
O=c1cnc2cncnc2n1Cc1ccc(F)cc1 | -7% | . | . | -10% | -5% | . | . | . | .
Cc1cc(C)nc(N2N=C(CSc3ccc(Cl)cc3)CC2=O)n1 | 0% | 4% | 2% | 2.8µM* | -6% | -10% | -1% | ? | -3%
Cn1c2cc(Br)sc2c2cnn(Cc3ccc(F)cc3)c(=O)c21 | . | . | . | -14% | . | . | . | . | .
C[C@]12O[C@H]1[C@@H](O)C(Br)=C(CO)[C@H]2O | 3% | . | 6% | 17% | -7% | . | . | . | .
CC1OC(OC2C(Oc3c(-c4ccc(O)cc4)oc4cc(O)cc(O)c4c3=O)OC(COC3O[C@@H](C)[C@H](O)[C@@H](O)C3O)C(O)C2O)C(O)C(O)C1O (stereo partly drawn) | . | . | . | 14% | . | . | . | . | .
